Laboratory results as given in PubChem BioAssay (NCATS).
Inconclusive results are not listed. A number with no mark means an inactive call. Calls come from the whole dose curve; as a rule, active = well fitted inhibition curve with a large enough effect; inconclusive = small, poorly fitted or top-dose-only effect; inactive = flat fitted curve, though single readings scatter.

Each compound was assayed on CP215 (assay: qHTS profiling for inhibitors of Plasmodium falciparum proliferation (AID 504749;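 note: 0% = DMSO vehicle and full inhibition = artemisinin control; nearly all actives have a fitted effect of over 60% in size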)). Details: P. falciparum in erythrocytes, SYBR Green DNA, 72 h; series mostly up to 28.7 µM; activity, negative = inhibition: at the top concentration.
Procedure, shortened: (§1)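 Quantitative HTS: compounds pinned into medium, infected erythrocytes added (0.3% parasitemia, 2.5% hematocrit), 72 h culture at 37 C under 5% CO2. Saponin/Triton lysis with SYBR Green I, overnight RT, then fluorescence read.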

SMILES	activity, negative = inhibition
C[N+](C)(C)CC(O)CC(=O)O (centres undefined)	-8.49%
CN1CCCC[C@@H]1CCN1c2ccccc2Sc2ccc(S(C)=O)cc21 (some centres undefined)	0.171%
O=C(Cc1cccs1)NC1C(=O)N2C(C(=O)[O-])=C(C[n+]3ccccc3)CSC12 (centres undefined)	2.25%
C[C@@H]1CCC[C@H](C)N1NC(=O)c1ccc(Cl)c(S(N)(=O)=O)c1	-0.93% [at 12.8 µM]

The compounds below were run on CP217 in the same assay as above. Details: P. falciparum in erythrocytes, SYBR Green DNA, 72 h; series mostly up to 12.8 µM; activity, negative = inhibition: at the top concentration.
Procedure, shortened: as §1

SMILES	activity, negative = inhibition
C[N+](C)(C)CC(O)CC(=O)O (centres undefined)	8.38% [at 28.7 µM]
CN1CCCC[C@@H]1CCN1c2ccccc2Sc2ccc(S(C)=O)cc21 (some centres undefined)	-5.88% [at 28.7 µM]
O=C(Cc1cccs1)NC1C(=O)N2C(C(=O)[O-])=C(C[n+]3ccccc3)CSC12 (centres undefined)	4.26% [at 28.7 µM]
C[C@@H]1CCC[C@H](C)N1NC(=O)c1ccc(Cl)c(S(N)(=O)=O)c1	0.702%
CC(C)N1CCN(c2ccc(OC[C@@H]3CO[C@@](Cn4cncn4)(c4ccc(Cl)cc4Cl)O3)cc2)CC1	-7.22%
